# Measurements published in PubChem BioAssay (EPA / NIEHS).
# The source made the active and inactive calls. The calls were made as follows: active = hit-call score of the fitted dose curve at least 0.9, where 1 is the maximum; inactive = score below 0.9.
# Read-out: Cytochrome P450 (CYP1A2), CYP1A2 (gene 1544)
# Experiment: LTEA_HepaRG_CYP1A2: Life Technologies and Expression Analysis (LTEA) Assay for Cytochrome P450 (CYP1A2) using HepaRG (AID 2283479);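 as to AC50: TaqMan qRT-PCR transcript level normalized to ACTB GAPDH and POLR2A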
# Conditions: mRNA level, 48 h; actives raise or lower the signal
# Protocol: LTEA_HepaRG is a cell based, multiplexed-readout assay that uses HepaRG, a human liver cell line, with measurements taken at 48 hours after chemical dosing on a 96-well plate.LTEA_HepaRG_CYP1A2 is one of 102 assay component(s) measured in the LTEA HepaRG cell culture assay. It is a marker of NR mediated metabolism.Data from the assay component LTEA_HepaRG_CYP1A2 was analyzed into 1 endpoint. This assay endpoint, LTEA_HepaRG_CYP1A2, was analyzed with bidirectional fitting relative to DMSO as the negative control and baseline of activity. Using a type of inducible reporter, measures of mRNA induction for gain or loss-of-signal activity can be used to understand regulation of transcription factor activity. To generalize the intended target to other relatable targets, this assay endpoint is annotated to the cyp intended target family, where the subfamily is xenobiotic metabolism.
# A total of 1060 chemcials from the ToxCast library were tested in eight-point concentration-response experiments. Cell culture and cytotoxicity assays were conducted at Thermo Fisher Scientific's Custom Services facility (Madison, WI). A single lot of human HepaRG cells (Thermo Fisher Scientific, Frederick, MD) was used for the cell culture experiments. 96-well format collagen type I coated plates of human HepaRG cells were prepared using established methods. Briefly, cryopreserved HepaRG cells were thawed, plated at a density of approximately 100,000 cells/well in HepaRG Thaw, Plate, and General Purpose media (HPRG770, Thermo Fisher Scientific), and incubated for 48 hours. 0.5% DMSO was selected as vehicle control to balance the requisite need of DMSO in HepaRG cultures to maintain differentiation (for example, baseline metabolism, proportions of hepatocytes vs. cholangiocytes), while enabling further hepatic receptor pathway activation (for example, PXR and CAR) in response to chemical exposure. 48 hours after plating, the culture medium was replaced with HepaRG Serum-Free Incudtion Media. Cells were exposed to each test chemical in duplicate and maintained in CO2 incubators for another 48 hours. Chemical plates were thawed to room temperature and 200x concentrations of treatment groups were prepared. 8-point conentration-reponse curves were made with the highest exposure at 100 uM, followed by half-log dilutions, all in 0.5% DMSO. Each test plate contained variouse controls, induction positive controls (1mM phenobarbital), cytotoxicity positive controls ([…] aflatoxin B1), vehicle controls (0.5% DMSO), and total lysis controls (0.5% DMSO). Cell morphology images were taken using an Essen IncuCyte FLR automated microscope, with six 96-well plates imaged in about 24 minutes. Images were captured and exported and JPEG files. Spent culture media was transfered to black-well plates for the LDH assay, and remaining media was sorted at -80 C for later use. Cells were treated with RLT buffer and frozen until shipped for gene expression analysis. Total RNA was isolated from the cell suspension in 75 uL of Buffer RLT (Qiagen, Germantown, MD 20874) by Quintiles/Expression Analysis (Durham, NC) using a custom isolation procedure. Total RNA from each plate well was transferred to a preamplification plate. Fluidigm's 96.96 Dynamic ArrayTM (Fluidigm, Amsterdam, the Netherlands) technology was used for gene expression analyses by quantitative reverse transcription polymerase chain reaction (qRT-PCR, performed by Quintiles/Expression Analysis, Durham, NC)89. Standard TaqManTM Assays (Applied Biosystems/ThermoFisher Scientific, Foster City, CA) were used to assess the expression of 93 genes selected based on their selectivity and sensitivity to important hepatic receptors known to be modulated by environmental chemicals; importance in human hepatocyte functionality; and hepatotoxicity. […]
Compound,outcome,AC50
CC(C)=CC1C(C(=O)OCc2coc(Cc3ccccc3)c2)C1(C)C (stereo not given),inactive,
CS(=O)(=O)c1ccc(C(=O)C2C(=O)CCCC2=O)c([N+](=O)[O-])c1,,18.4 µM (active)
CCOc1cc(C(C)(C)C)ccc1C1COC(c2c(F)cccc2F)=N1 (stereo not given),inactive,
COCc1cnc(C2=NC(C)(C(C)C)C(=O)N2)c(C(=O)O)c1 (stereo not given),inactive,
CC1(C)CON(Cc2ccccc2Cl)C1=O,inactive,
CC(C)Oc1cccc(NC(=O)c2ccccc2C(F)(F)F)c1,,80 µM (active)
O=C(O)c1c(Cl)ccc2cc(Cl)cnc12,inactive,
O=P(O)(O)CCCl,inactive,
CC(C)NC(=O)N1CC(=O)N(c2cc(Cl)cc(Cl)c2)C1=O,,8.18 µM (active)
CC(C)(C)C(=O)C(Oc1ccc(Cl)cc1)n1cncn1 (stereo not given),inactive,
O=c1n(Cl)c(=O)n(Cl)c(=O)n1Cl,,50 µM (active)
CCNC(=O)NC(=O)C(C#N)=NOC,inactive,
N#Cc1c[nH]cc1-c1cccc2c1OC(F)(F)O2,,21.3 µM (active)
CCOc1nc(F)cc2nc(S(=O)(=O)Nc3c(Cl)cccc3Cl)nn12,inactive,
Cn1c(-c2ccccc2)cc(-c2ccccc2)[n+]1C,,13.2 µM (active)
CC(C)Nc1nc(Cl)nc(NC(C)C)n1,inactive,
CCSC(=O)N1CCCCCC1,inactive,
Cc1ccc(N=CN(C)C=Nc2ccc(C)cc2C)c(C)c1,,51.6 µM (active)
CCOc1nc(C(Cl)(Cl)Cl)ns1,,0.939 µM (active)
CCNP(=S)(OC)O/C(C)=C/C(=O)OC(C)C (stereo not given),,18 µM (active)

Compound,outcome,AC50
COc1cc(Cl)c(OC)cc1Cl,,50 µM (active)
CNC(=O)Oc1cccc2ccccc12,inactive,
CCCCOCN(C(=O)CCl)c1c(CC)cccc1CC,inactive,
CCOP(=O)(OCC)Oc1nc(Cl)c(Cl)cc1Cl,inactive,
COP(=O)(OC)O/C(C)=C/C(=O)N(C)C,inactive,
C=C(C)CN(CC)c1c([N+](=O)[O-])cc(C(F)(F)F)cc1[N+](=O)[O-],,33 µM (active)
Cc1nc(N(C)C)nc(OC(=O)N(C)C)c1C,inactive,
C=CCOC(=O)C(C)(C)OC(=O)c1cc(-n2c(=O)cc(C(F)(F)F)n(C)c2=O)ccc1Cl,inactive,
O=C1C2CC=CCC2C(=O)N1SC(Cl)(Cl)Cl (stereo not given),inactive,
Cc1cnc(C2=NC(C)(C(C)C)C(=O)N2)c(C(=O)O)c1 (stereo not given),inactive,
COc1cc(OC)nc(NC(=O)NS(=O)(=O)c2ncccc2OCC(F)(F)F)n1,inactive,
COc1ccc(-c2ccccc2)cc1NNC(=O)OC(C)C,,74.5 µM (active)
CCC(C)n1c(=O)[nH]c(C)c(Br)c1=O (stereo not given),,8.92 µM (active)
COC(=O)NS(=O)(=O)c1ccc(N)cc1,inactive,
CCOC(=O)C(C)OC(=O)c1cc(Oc2ccc(C(F)(F)F)cc2Cl)ccc1[N+](=O)[O-] (stereo not given),inactive,
CCCCC(C#N)(Cn1cncn1)c1ccc(Cl)cc1 (stereo not given),,19.3 µM (active)
CO/N=C(/C1=NOCCO1)c1ccccc1Oc1ncnc(Oc2ccccc2Cl)c1F,,13.1 µM (active)
N#Cc1c(Cl)cccc1Cl,inactive,
CSC(=O)c1c(C(F)F)nc(C(F)(F)F)c(C(=O)SC)c1CC(C)C,inactive,
CC(C)N1C(=O)N(c2ccccc2)CSC1=NC(C)(C)C,,50 µM (active)
